# Compound activity as filed in PubChem BioAssay.
# In the library only some 11% were active in any assay of this set; here they are far more common.
# FLuc inh-1: inhibitors of firefly (Photinus pyralis) luciferase; 2.5% of 76,000 active; Potency, µM (top dose mostly 115 µM), most hits filed as inhibitors; AID 1347043; purified P. pyralis luciferase, luminescence, biochemical; P08659; note: % is set by controls: 0 for no effect and ±100 for the full control effect; nearly all actives have a fitted effect of over 65% in size
# Target sequence (P08659 whole entry, looked up): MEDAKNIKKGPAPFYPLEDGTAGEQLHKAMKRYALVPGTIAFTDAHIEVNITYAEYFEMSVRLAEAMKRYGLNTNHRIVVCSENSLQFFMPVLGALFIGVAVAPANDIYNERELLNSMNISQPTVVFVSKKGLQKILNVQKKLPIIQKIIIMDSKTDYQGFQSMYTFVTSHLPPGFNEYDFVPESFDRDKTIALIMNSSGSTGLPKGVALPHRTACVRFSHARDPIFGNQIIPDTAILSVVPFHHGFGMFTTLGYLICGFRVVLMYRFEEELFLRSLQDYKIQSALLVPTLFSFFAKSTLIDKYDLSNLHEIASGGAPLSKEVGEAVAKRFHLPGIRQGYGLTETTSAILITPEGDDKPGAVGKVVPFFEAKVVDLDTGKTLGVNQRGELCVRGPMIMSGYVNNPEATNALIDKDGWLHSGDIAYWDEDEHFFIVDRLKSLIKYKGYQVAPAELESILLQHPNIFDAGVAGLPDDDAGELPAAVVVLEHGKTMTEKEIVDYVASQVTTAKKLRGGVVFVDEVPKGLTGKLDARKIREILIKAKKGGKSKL
#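 Purified P. pyralis luciferase (10nM final) in 50mM Tris acetate pH 7.5, 10mM Mg acetate, 0.01% Tween-20, 0.05% BSA with 10uM D-luciferin and 10uM ATP. Compounds titrated qHTS. Luminescence imaged on CCD.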
# hNpr1 antagonist: blocks ANP-stimulated signaling of human Npr1 receptor; P16066; HEK293 hNpr1 GloSensor cGMP, ANP-stimulated luminescence; Potency, µM (highest dose often 46.3 µM), inactives show at the highest dose activity change, negative = inhibition, usual class: inhibitors; 1.6% of 76,000 active; calls by dose curve; note: % is set by controls: 0 for no effect and ±100 for the full control effect; nearly all actives have a fitted effect of over 60% in size
#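 HEK293 cells stably expressing human Npr1 and cGMP GloSensor pGS-40F, loaded 2 h with 2% GloSensor reagent, given compound 30 min at room temperature. Luminescence read before and 20 min after 0.1 nM hNppA.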
# HEK cytotox: kills HEK 293 cells; HEK 293 viability, ATP luminescence (CellTiter-Glo), 48-72 h; AID 1345083; Potency, µM (series often up to 115 µM), inactives show top-dose activity change, negative = cytotoxicity, actives largely listed as inhibitors; 6.6% of 94,000 active; note: % is set by controls: 0 for no effect and ±100 for the full control effect; nearly all actives have a fitted effect of over 60% in size
#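 HEK 293 cells seeded at 250 cells/well were exposed to compound for 48 or 72 hr at 37 degree Celsius. Viability taken as ATP content by CellTiter-Glo luminescence.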
# NIH3T3 tox: kills NIH 3T3 cells | NIH 3T3 viability, CellTiter-Glo ATP luminescence, 48-72 h | 4.3% of 94,000 active | Potency, µM (highest dose often 96.7 µM), without a hit: at the top dose activity change, negative = cytotoxicity, actives largely listed as inhibitors | AID 1345082; note: % is set by controls: 0 for no effect and ±100 for the full control effect; nearly all actives have a fitted effect of over 55% in size
#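 Mouse fibroblast NIH 3T3 cells, 400 per well, received compound via pintool and were incubated for 48 or 72 hr prior to CellTiter-Glo ATP luminescence measurement.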
# FLuc SDR no ATP: stabilizes firefly luciferase without ATP | Purified FLuc-C-HiBiT, Nano-Glo HiBiT luminescence, no ATP | Potency, µM (doses to about 32.7 µM), for the others: at the highest dose activation (signal gain), hits mostly activators | AID 1963318 | 7.8% of 1,300 active | shares compounds with FLuc inh-1; note: nearly all actives have a fitted effect of over 55% in size
# FLuc SDR ATP: stabilizes firefly luciferase with ATP present. 8.7% of 1,300 active. Potency, µM (highest dose often 32.7 µM), inactives show top-dose activation (gain of signal), usual class: activators. shares compounds with FLuc inh-1. AID 1963319. purified FLuc-C-HiBiT + ATP, HiBiT complementation luminescence;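 note: signal reports ligand binding via conformational change of the enzyme rather than luciferase catalysis; % of control where 0% means no effect; nearly all actives have a fitted effect of over 55% in size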
# FLuc inh-2: blocks firefly luciferase enzymatic activity; shares compounds with FLuc inh-1; purified FLuc-C-HiBiT enzyme, luciferin luminescence; Potency, µM (titrated, usually from 32.7 µM), inactives show top-dose activity change, negative = inhibition, actives largely listed as inhibitors; 42% of 1,300 active; note: % is set by controls: 0 for no effect and ±100 for the full control effect; nearly all actives have a fitted effect of over 70% in size
# The depositor's hits bear a star; i = inactive; ? = inconclusive; nt = not tested or not shown; [ ] = dose if it differs, or a comment. Unless noted, calls come from the whole dose curve; as a rule, active = well fitted curve in the direction sought with a large enough effect; inconclusive = small, poorly fitted or top-dose-only effect, or another doubt; inactive = no such curve, though single readings can be large; an effect the other way counts as inactive or inconclusive. Potency is the fitted concentration of half-maximal effect.
SMILES,FLuc inh-1,hNpr1 antagonist,HEK cytotox,NIH3T3 tox,FLuc SDR no ATP,FLuc SDR ATP,FLuc inh-2
COc1ccccc1-c1nnc2ccc(C(=O)N3CCN(C)CC3)cn12,nt,nt,-3%,5%,nt,nt,nt
Cc1nn(-c2ccc(C(C)C)cc2)c(C)c1[C@@H]1C=C[C@@H](NC(=O)COCC(=O)O)C1,35µM*,1%[70.6 µM],-19%[172 µM],?,17%[49.3 µM],13%[49.3 µM],?
Cc1ccc(C2Cn3nnc(C(=O)N4CCC(C(=O)Nc5ccc(F)cc5)CC4)c3CO2)cc1 (centres undefined),11µM*,-13%,-19%,-8%,14%,?,?
Cc1ccc(N2CCN(c3nc(C(=O)O)cs3)CC2)cc1,1.4µM*,-16%,-2%,-6%,13%,?,2µM*
O=C(c1ccc(Cl)cc1)N1CCC(C(=O)N2CCC(c3nc4ncccc4[nH]3)C2)CC1 (centres undefined),nt,nt,0%,-15%,nt,nt,nt
COc1ccc(NC(=O)c2cccc3c2CCN3C(=O)c2ccc(F)cc2)cc1,i,3%,11%,-1%,nt,nt,nt
COc1ccc2[nH]c3c(c2c1)CCNC31CCN(C(=O)c2cnc(C)cn2)CC1,i,9%,?,-3%,nt,nt,nt
CCn1c(=O)c(C(=O)Nc2ccc(C(C)=O)cc2)nc2ccccc21,nt,nt,nt,nt,?,?,?
O=C(Nc1cc(Cl)cc(Cl)c1)c1ccn2nccc2c1,14µM*,-24%[70.6 µM],-37%[172 µM],?,24%[49.3 µM],17%[49.3 µM],?
O=C(Nc1onc2c1CCCC2)c1ccccc1,nt,nt,nt,nt,18%,?,?
CCc1ccc(NC(=O)C2CCc3nc(N4CCN(C(=O)C(C)C)CC4)sc3C2)cc1 (centres undefined),i,-27%,?,-19%,nt,nt,nt
O=C(NCCc1ccccc1F)c1nc2sccn2c1Br,1.6µM*,?,?,?,24%,?,7µM*
CCOc1cc2sc(N3CCC(C(=O)Nc4ccc(C(C)C)cc4)CC3)nc2cc1Br,nt,nt,nt,nt,16%,?,7µM*
COc1ccc(OCc2cc(C(=O)N3C[C@H]4CC[C@H]3C4)n[nH]2)c(Cl)c1,8.9µM*,-18%,?,?,13%,13%,-5%
Cn1cc(C(=O)Nc2ccc3c(c2)C(=O)N2CCC[C@H]2C(=O)N3)c2ccccc21,i,1%,7%,-19%,nt,nt,nt
CCNc1cc(N2CCC(CCC(=O)Nc3ccc4c(c3)OCCO4)CC2)ncn1,7.9µM*,-28%,?,?,18%,19%,?
COc1ccc(-c2cc(N3CCCC(NC(=O)c4ccc5[nH]ccc5c4)C3)n[nH]2)cc1 (centres undefined),4.5µM*,-25%,?,?,28%,16%,5µM*
CCCCN1C(=O)[C@@H]2C[C@@H](O)CN2C2(CN(C3CCC(F)(F)CC3)C2)C1=O,i,-1%[70.6 µM],-5%[172 µM],-20%[174 µM],nt,nt,nt
CC(C)c1nc2c(c(-c3ccc(O)cc3)n1)CCN(Cc1ccccn1)CC2,i,-2%,1%,-21%,8%,8%,-6%
CC(=O)N1CCC(C2CCN(C(=O)c3cccc(C#N)c3)C2)CC1 (centres undefined),nt,nt,2%,-20%,nt,nt,nt
O=C(c1ccc(N2CC3CC(C2)[C@H]2CCCC(=O)N2C3)nc1)N1CCN(c2ccc(Cl)cc2)CC1 (some centres undefined),i,1%,?,?,nt,nt,nt
CC1=C[C@@H](CNC(=O)C2CC2)[C@H](C(C)C)C[C@H]1Cc1nnc(-c2cncn2C)o1,i,5%[70.6 µM],?,?,nt,nt,nt
COc1cc(C(=O)Nc2cc(C)c(O)c(-c3nc4ccccc4s3)c2)cc(OC)c1OC,nt,nt,nt,nt,15%,10%,-7%
CC(C)c1nc2c(c(-c3ccc(O)cc3)n1)CN(Cc1ccccc1)CC2,i,2%,?,-26%,11%,7%,-5%
CC(C)c1ccc(NC(=O)c2ccc(CN3C(=O)NC4(CCOCC4)C3=O)cc2)cc1,2µM*,10µM*,?,40µM*,?,?,3.5µM*
SMILES,FLuc inh-1,hNpr1 antagonist,HEK cytotox,NIH3T3 tox,FLuc SDR no ATP,FLuc SDR ATP,FLuc inh-2
CC(C)NC(=O)N[C@H]1CCN2C(=O)c3cc(-c4ccccc4F)ccc3NC(=O)[C@@H]2C1,i,1%[70.6 µM],?,-26%[174 µM],nt,nt,nt
Cc1noc2c(NC3CCN(C)CC3)cc(-c3cccnc3)nc12,i,-1%[70.6 µM],?,?,nt,nt,nt
COc1ccc(CN2C[C@H](O)C[C@H]2c2nc(-c3ccc(OC)cc3)no2)cc1,11µM*,?,?,-30%[174 µM],-1%[49.3 µM],1%[49.3 µM],?
CN1C(=O)C2(CCN(C(=O)CCc3ccccc3)C2)c2ccccc21 (centres undefined),i,1%,?,-5%,nt,nt,nt
COc1ccc(S(=O)(=O)NC[C@@H]2C=C(C)[C@H](CC(=O)N3CCN(C)CC3)C[C@H]2C(C)C)cc1,i,2%,?,?,nt,nt,nt
Cc1noc(-c2cn(C3CCN(C(=O)c4ccc(C)s4)CC3)nn2)n1,i,25%,-9%,-26%,nt,nt,nt
COC(=O)c1c(-c2cccs2)csc1NC(=O)c1ccc(Br)cc1,nt,nt,nt,nt,5%,4%,11µM*
Cc1noc(C)c1C(=O)N1CCC2(CC1)CC(c1cccc(C(F)(F)F)c1)=NO2,nt,nt,-14%,-27%,nt,nt,nt
Nc1cccc(-c2ccc(N3CCCCC3)nn2)c1,0.4µM*,4µM*,35µM*,35µM*,1.6µM*,1.2µM*,0.56µM*
CN1CCN(c2ccc(-c3cc4c(ccn4C)c(C(=O)NCC4CCC(=O)N4)n3)cc2)CC1 (centres undefined),10µM*,1%,40µM*,28µM*,18%,12%,?
O=C(NCC1CCN(c2cc(-c3ccc(F)cc3)[nH]n2)CC1)c1cc(C2CC2)[nH]n1,?,-27%,?,?,nt,nt,nt
CNCc1ccccc1-c1ccccc1,nt,nt,-29%[230 µM],-31%[174 µM],nt,nt,nt
O=C(Nc1ccc(F)cc1)C1CN(S(=O)(=O)c2cccnc2)CC12CCCCC2 (centres undefined),i,2%,?,-15%,nt,nt,nt
O=C(CCc1cc2ccccc2[nH]c1=O)NCCN1CCc2ccccc2C1,i,-2%,35%,2%,nt,nt,nt
N#Cc1ccc(S(=O)(=O)N2CCCOCCNC(=O)[C@@H]3CCCC[C@@H]32)cc1,i,-1%,-6%,-11%,nt,nt,nt
COc1cccc(NC(=O)C2(C)CCCc3cnc(N(C)C)nc32)c1 (centres undefined),i,-3%[70.6 µM],?,?,nt,nt,nt
CC(C)(C)n1cc(-c2cc(C(=O)N3C[C@H]4CC[C@H]3C4)c3ccccc3n2)cn1,2.8µM*,-10%,?,?,?,?,7µM*
COc1ccc(CN2CC(COc3ccccc3)C3(C2)CN(c2ccccc2)C3)cc1O (centres undefined),i,-18%[70.6 µM],28µM*,?,12%[49.3 µM],7%[49.3 µM],-16%[49.3 µM]
COc1ccc(NC(=O)N[C@@H]2C=C[C@@H](c3c(C)nn(-c4ccc(C(C)C)cc4)c3C)C2)cc1,7.9µM*,-27%,?,?,14%,13%,-11%
Cc1ccc(C(=O)N2CCCC(c3nc(-c4cccnc4)no3)CCNC(=O)CC2)s1 (centres undefined),i,2%,-19%,-10%,nt,nt,nt
CSc1cccc(NC(=O)Nc2cccc(-c3ccc(N4CCOCC4)nn3)c2)c1,0.79µM*,?,28µM*,35µM*,?,?,1.6µM*
